Tested on: PPARg:RXRa 90nM:30nM, anti-RXR (NR concentration 90 nM, RXRa partner concentration 30 nM)
Test: PBM binding z-score (relative to random genomic background probes); higher = stronger binding; sequences stand for … in GC…GCGATTGACAGCGTAGAATGAAGG
Procedure, shortened: (§1)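 The probes on custom Agilent 4×180K protein-binding microarrays were double-stranded, with 34-nt variable regions bearing direct-repeat seeds, single-nucleotide variants, half-site ablations and random human genomic background sequences. Incubation lasted 1 h with ligand-free nuclear receptor dimers in PBS pH 7.4, 2% milk, 0.02% Triton X-100, 1 mM DTT, 0.2 mg/mL BSA and 0.4 mg/ml salmon testes DNA. Antibodies against each partner (one per run) detected bound dimers, and fluorescence scans were regression-normalized. Binding z-scores take the random background probes as reference.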

Question: Which PBM binding z-score does the source give for CCAGACAGGTGAGAAGGGAACTCAGCCTCGATTA here?
Answer: -0.306

Question: Which PBM binding z-score does the source give for ACTCGGAGGACAAAGGTCTGAGCTACGCCAGTGA here?
Answer: 3.02

Question: With ACCTCTAGGTAACCAAGTTCAGTGAATGCCGAAC as the sequence, how does the PBM binding z-score read?
Answer: 0.404

Question: Which PBM binding z-score does the source give for AATACAGGGTCATCGTAGGCCGGAGTACGCACAG here?
Answer: 4.59

Question: How did the PBM binding z-score turn out when CCACCAAGGTGAACAAGGTCGTTGATTACTATTC was run?
Answer: 0.583

Question: With CCGAGTAGGTTATGGCGCATTCAGGCAACGGTGA as the sequence, how does the PBM binding z-score read?
Answer: 0.107

Question: ACTTACGGGTCAACGAGGGTATAGCACGCGTATA was tested. Which PBM binding z-score did it give?
Answer: 3.63

Question: For CGTCCAAGGTCAGAGAGGTCAGTCAATGCCGAGT, which PBM binding z-score is on record?
Answer: 2.63

Question: For CAAACTAGGTCAAGAGGTTAAAGTCCGCTTCCCG, which PBM binding z-score is on record?
Answer: 7.16

Question: With TCTAGCAGGCCAGAGAGTCACTCAAGAGGTACGG as the sequence, how does the PBM binding z-score read?
Answer: 1.4

Question: TCTTTTAGATCAAAGGTTAAGAAAGCCGAAGCCT was tested. Which PBM binding z-score did it give?
Answer: 7.4

Question: Which PBM binding z-score does the source give for CAAACTTGGTCAAGGTCAAAGTCGGTTTGTGCCA here?
Answer: 2.73

Question: Which PBM binding z-score does the source give for GCGACTGTGGCATCAGCAGGTTACCATAACTTAA here?
Answer: -0.487

Question: With ATCGAAAGGTCGAGGAGAGTATAGAGAAAGGGAA as the sequence, how does the PBM binding z-score read?
Answer: 2.09

Question: With CATACAGGGTCAGCTAGGCCACAGTAGGGACGGC as the sequence, how does the PBM binding z-score read?
Answer: 2.01

Question: Which PBM binding z-score does the source give for TCATATAGGAAAATGCTAGGTGAAAGTCCGATCT here?
Answer: 3.28

Question: For CCTCGGAGGACAGAACGTCAGAGCTGTCCGCTTT, which PBM binding z-score is on record?
Answer: -1.56

Question: With CCGACTGGGGCATAAGGTTACCATGAGCCAGCCC as the sequence, how does the PBM binding z-score read?
Answer: 2.8

Question: With TCTTGTAGATCAAGCAGGTTTAGAAAGCCTGAGT as the sequence, how does the PBM binding z-score read?
Answer: 1.35

Question: Which PBM binding z-score does the source give for GGAACGAGGGCAAGTTGATGGCAGAGTTTGATGG here?
Answer: 0.602

Question: How did the PBM binding z-score turn out when CCTCGGAGGACAACAGGTGGTCAGAGCTGCCAGA was run?
Answer: -1.37

Question: With TCGAGTAGGTTCCCAATGGGGCATTCAGCTTTCT as the sequence, how does the PBM binding z-score read?
Answer: 0.426

Question: For TCGAATAGGTTAGTCGGGGCATTCAGCCAACATA, which PBM binding z-score is on record?
Answer: 1.94

Question: For TCGAGTAGGTTACCAATGGGGTATTCAGCTTTCT, which PBM binding z-score is on record?
Answer: 1.28

Question: Which PBM binding z-score does the source give for CAAACTAGTTCAAGGTCAAAGTCGGTTTGTGCCA here?
Answer: 3.03

Question: CGAACTAGGTCATCCAGGACAGCGAATACATTGA was tested. Which PBM binding z-score did it give?
Answer: 5.78

Question: Which PBM binding z-score does the source give for ATACCAAAGTGATCGTGAGGTCGTTGATACTAAC here?
Answer: -0.173

Question: How did the PBM binding z-score turn out when ACCTCTAGGTAAGACTCAGTTCAGTGAAGAACGC was run?
Answer: -0.257

Question: How did the PBM binding z-score turn out when TCATATAGGTAAAATGTGAAAGTCGGTGTGGTAA was run?
Answer: 4.95

Question: Which PBM binding z-score does the source give for CCGACTGGGGCAGAAAGGTTACCATCCCATCCGG here?
Answer: 1.96

Question: TGGAGTAGGTTAGGGGCATTCAGAATGGCGTCGA was tested. Which PBM binding z-score did it give?
Answer: 2.46

Question: How did the PBM binding z-score turn out when CCTACTGGGCCAAAGTCATTGATCAGTCAAAGCA was run?
Answer: 1.74

Question: How did the PBM binding z-score turn out when ATTCGGAGGACAAAGGTCAGAGCTACGCCAGTGA was run?
Answer: 7.23

Question: ATACCAAGGTGATCGTGAGGTCGTTGAGACTAAC was tested. Which PBM binding z-score did it give?
Answer: -0.0872

Question: For GCTAGCAGGCCAGTTGGGTCACTCAATGACGGGC, which PBM binding z-score is on record?
Answer: -0.378

Question: With CCTACTGGGCCCAAAAGGTCATTGATGCCGATAA as the sequence, how does the PBM binding z-score read?
Answer: 2.69

Question: For AGAACGAGGGCACGATGAGTTGATAGCAGAGTAG, which PBM binding z-score is on record?
Answer: 1.51

Question: For TCATATAAGTAATACAGGTGAAAGTCGGCATCTA, which PBM binding z-score is on record?
Answer: 3.42

Question: For ATCGAAATGTCGACGAGGTGAGTATACACCGTTT, which PBM binding z-score is on record?
Answer: -0.0963

Question: How did the PBM binding z-score turn out when TCTCGGAGGACACGAAAGGTCAGAGCTCGACATC was run?
Answer: 2.41

Tested on: PPARg:RXRa DBDmut IVT, anti-RXR (DBD mutation: RXRa K156A/R161A, NR concentration 270 nM, RXRa partner concentration 90 nM)
Test: as above
Procedure, shortened: as §1

Question: For CCAGACAGGTGAGAAGGGAACTCAGCCTCGATTA, which PBM binding z-score is on record?
Answer: 0.589

Question: How did the PBM binding z-score turn out when ACTCGGAGGACAAAGGTCTGAGCTACGCCAGTGA was run?
Answer: -0.243

Question: With ACCTCTAGGTAACCAAGTTCAGTGAATGCCGAAC as the sequence, how does the PBM binding z-score read?
Answer: 3.87

Question: Which PBM binding z-score does the source give for AATACAGGGTCATCGTAGGCCGGAGTACGCACAG here?
Answer: 2.7

Question: For CCACCAAGGTGAACAAGGTCGTTGATTACTATTC, which PBM binding z-score is on record?
Answer: 2.14

Question: CCGAGTAGGTTATGGCGCATTCAGGCAACGGTGA was tested. Which PBM binding z-score did it give?
Answer: 3.17

Question: With ACTTACGGGTCAACGAGGGTATAGCACGCGTATA as the sequence, how does the PBM binding z-score read?
Answer: 2.86

Question: How did the PBM binding z-score turn out when CGTCCAAGGTCAGAGAGGTCAGTCAATGCCGAGT was run?
Answer: 2.82

Question: CAAACTAGGTCAAGAGGTTAAAGTCCGCTTCCCG was tested. Which PBM binding z-score did it give?
Answer: 8.33

Question: How did the PBM binding z-score turn out when TCTAGCAGGCCAGAGAGTCACTCAAGAGGTACGG was run?
Answer: 0.614

Question: Which PBM binding z-score does the source give for TCTTTTAGATCAAAGGTTAAGAAAGCCGAAGCCT here?
Answer: 2.09

Question: For CAAACTTGGTCAAGGTCAAAGTCGGTTTGTGCCA, which PBM binding z-score is on record?
Answer: 2.24

Question: Which PBM binding z-score does the source give for GCGACTGTGGCATCAGCAGGTTACCATAACTTAA here?
Answer: 0.287

Question: How did the PBM binding z-score turn out when ATCGAAAGGTCGAGGAGAGTATAGAGAAAGGGAA was run?
Answer: 0.194

Question: With CATACAGGGTCAGCTAGGCCACAGTAGGGACGGC as the sequence, how does the PBM binding z-score read?
Answer: 1.06

Question: Which PBM binding z-score does the source give for TCATATAGGAAAATGCTAGGTGAAAGTCCGATCT here?
Answer: 2.71

Question: CCTCGGAGGACAGAACGTCAGAGCTGTCCGCTTT was tested. Which PBM binding z-score did it give?
Answer: -0.575

Question: CCGACTGGGGCATAAGGTTACCATGAGCCAGCCC was tested. Which PBM binding z-score did it give?
Answer: 2.64

Question: How did the PBM binding z-score turn out when TCTTGTAGATCAAGCAGGTTTAGAAAGCCTGAGT was run?
Answer: 1.37

Question: GGAACGAGGGCAAGTTGATGGCAGAGTTTGATGG was tested. Which PBM binding z-score did it give?
Answer: 3.55

Question: Which PBM binding z-score does the source give for CCTCGGAGGACAACAGGTGGTCAGAGCTGCCAGA here?
Answer: -0.455

Question: With TCGAGTAGGTTCCCAATGGGGCATTCAGCTTTCT as the sequence, how does the PBM binding z-score read?
Answer: 0.883

Question: How did the PBM binding z-score turn out when TCGAATAGGTTAGTCGGGGCATTCAGCCAACATA was run?
Answer: 2.05

Question: For TCGAGTAGGTTACCAATGGGGTATTCAGCTTTCT, which PBM binding z-score is on record?
Answer: 3.18

Question: How did the PBM binding z-score turn out when CAAACTAGTTCAAGGTCAAAGTCGGTTTGTGCCA was run?
Answer: 2.12

Question: Which PBM binding z-score does the source give for CGAACTAGGTCATCCAGGACAGCGAATACATTGA here?
Answer: 8.26

Question: For ATACCAAAGTGATCGTGAGGTCGTTGATACTAAC, which PBM binding z-score is on record?
Answer: -0.498

Question: How did the PBM binding z-score turn out when ACCTCTAGGTAAGACTCAGTTCAGTGAAGAACGC was run?
Answer: 1.32

Question: For TCATATAGGTAAAATGTGAAAGTCGGTGTGGTAA, which PBM binding z-score is on record?
Answer: 4.79

Question: How did the PBM binding z-score turn out when CCGACTGGGGCAGAAAGGTTACCATCCCATCCGG was run?
Answer: 1.51

Question: TGGAGTAGGTTAGGGGCATTCAGAATGGCGTCGA was tested. Which PBM binding z-score did it give?
Answer: 2.77

Question: For CCTACTGGGCCAAAGTCATTGATCAGTCAAAGCA, which PBM binding z-score is on record?
Answer: 4.29

Question: ATTCGGAGGACAAAGGTCAGAGCTACGCCAGTGA was tested. Which PBM binding z-score did it give?
Answer: 0.417

Question: ATACCAAGGTGATCGTGAGGTCGTTGAGACTAAC was tested. Which PBM binding z-score did it give?
Answer: 0.478

Question: GCTAGCAGGCCAGTTGGGTCACTCAATGACGGGC was tested. Which PBM binding z-score did it give?
Answer: 0.163

Question: With CCTACTGGGCCCAAAAGGTCATTGATGCCGATAA as the sequence, how does the PBM binding z-score read?
Answer: 0.117

Question: AGAACGAGGGCACGATGAGTTGATAGCAGAGTAG was tested. Which PBM binding z-score did it give?
Answer: 3.75

Question: For TCATATAAGTAATACAGGTGAAAGTCGGCATCTA, which PBM binding z-score is on record?
Answer: 3.37

Question: How did the PBM binding z-score turn out when ATCGAAATGTCGACGAGGTGAGTATACACCGTTT was run?
Answer: -0.343

Question: How did the PBM binding z-score turn out when TCTCGGAGGACACGAAAGGTCAGAGCTCGACATC was run?
Answer: 1.62
